Records with an inconclusive call do not appear. Active and inactive are the calls of the source. Calls follow the shape of the dose curve; as a rule, active = well fitted cell-killing curve with a large enough effect; inconclusive = small, poorly fitted or top-dose-only effect; inactive = no such curve, though single readings can be large or run the other way.
Potency is read from the fitted curve at half-maximal effect.

A short description of this experiment: qHTS of pediatric cancer cell lines to identify multiple opportunities for drug repurposing: Primary screen for OHS-50 cells (AID 1347103). Also: nearly all actives have a fitted effect of over 40% in size. The conditions noted are these: OHS-50 osteosarcoma viability, CellTiter-Glo luminescence, 48 h; series mostly up to 57.3 µM; activity change, negative = cytotoxic: at the top concentration. From the text: Drug repurposing or repositioning has been offered as a strategy for drug development in oncology programs. This approach has special potential for childhood cancers and other rare or orphan diseases, where the expected return on new drug development has been a disincentive to pharmaceuticals.
In this project we exploit the poly-pharmacology of drugs to discover new indications via phenotypic screening of a panel of 19 well-characterized cell lines derived from solid tumors seen in children and adolescents. The goal is to identify approved drugs with previously unrecognized anticancer properties that has the potential to reveal new mechanisms and biological processes involved in carcinogenesis or drug resistance. We employed a titration-based paradigm (quantitative high-throughput screening or qHTS), where all compounds were tested at multiple concentrations for their effect on cell viability. Concentration-response curves (CRCs) were derived directly from the primary screen, and both potency and efficacy values were used to identify compounds with robust bioactivity profiles. We screened the NIH Chemical Genomics Center (NCGC) Pharmaceutical Collection (NPC) and Mechanism Interrogation Plate (MIPE) small molecule collections of approved and investigational compounds against these cell lines; and measured metabolically active cells after 48 hours of compound treatment as a proxy for cell viability.
Assay Submitter: Nathalia J. Martinez, National Center for Advancing Translational Sciences, National Institutes of Health, Rockville, MD, USA; email: natalia.martinez@nih.gov
[1] Shen, M et al. Quantitative high-throughput phenotypic screening of pediatric cancer cell lines identifies multiple opportunities for drug repurposing. Oncotarget 2017 Dec 19;9(4):4758-4772. PMID 29435139.
The cells were obtained from University of North Carolina (UNC), Pediatric Preclinical Testing Program (PPT), and Coriell Institute (CI).
qHTS cell viability assay:
Cells were assayed in growth media at a density of 500-1,000 cells/well. Five microliters of cells were dispensed into 1,536-well, white, solid-bottom, TC-treated plates (Greiner Bio One) using a multidrop dispenser and incubated at 37 degrees C, 5% CO2, under a humidified atmosphere for 5 hours. Twenty-three nanoliters of compounds and controls (neutral control DMSO or positive control bortezomib at final concentration of 2.3 µM) were subsequently transferred by Kalypsys pintool. For primary screens, the MIPE collection was tested at 11-point dilutions (final concentrations range from 0.78 nM to 46 µM) and the NPC collection at 8-point dilutions (final concentrations range from 0.59 nM to 46 µM). Compounds tested in follow-up screens were assayed at 11-point dilutions. Cells were incubated for 48 hours, followed by addition of 3 µL of CellTiter-Glo (Promega). After a 15 min incubation at room temperature, samples were analyzed for luminescence intensity using a ViewLux High-throughput CCD imager equipped with clear filters.
`OC[C@H]1O[C@@H](O[C@H]2[C@@H](O)[C@@](O)(CO)O[C@@H]2CO)[C@H](O)[C@@H](O)[C@@H]1O`: the “activity change, negative = cytotoxic” value is -10.6% (inactive).

For `COc1cc2nccc(Oc3ccc(NC(=O)Nc4cc(C)on4)c(Cl)c3)c2cc1OC`, the Potency was 19.3 µM (active).

As to `CCC=CC[C@H]1C(=O)CC[C@@H]1CC(=O)OC`, the “activity change, negative = cytotoxic” value is 13.3% (inactive).

Regarding `CCCC1OC2C[C@@H]3[C@H]4CCC5=CC(=O)C=C[C@]5(C)[C@H]4C(O)C[C@]3(C)[C@]2(C(=O)CO)O1` (stereo not given in full), the “activity change, negative = cytotoxic” value was -8.29% (inactive).

As for `O=C(CC12CC3CC(CC(C3)C1)C2)Nc1cccc2nc(NCCNCCO)ccc12`, the Potency was 27.3 µM (active).

With `CNc1nc(-c2ccc3c(N)n[nH]c3c2)cc(N2C[C@@H](C(=O)NC3CCCCC3)CC[C@@H]2C)n1`, the Potency is 0.273 µM (active).

As to `CC[C@H](C)n1cc(C)c2c(C(=O)NCc3c(C)cc(C)[nH]c3=O)cc(-c3ccc(N4CCNCC4)nc3)cc21`, the Potency was 24.3 µM (active).

Regarding `CN1N=C(N)c2cn([C@@H]3O[C@H](COP(=O)(O)O)[C@@H](O)[C@@H]3O)c3ncnc1c23`, the Potency is 0.193 µM (active).

For the compound `O=S(=O)(NCCNCC=Cc1ccc(Br)cc1)c1cccc2cnccc12`, the Potency is 7.69 µM (active).

In the case of `COc1cc2nccc(Oc3ccc(NC(=O)Nc4ccc(F)cc4F)c(F)c3)c2cc1OC`, the Potency is 1.53 µM (active).

As for `C=CCc1cccc(C=NNC(=O)CN2CCN(Cc3ccccc3)CC2)c1O`, the Potency was 7.69 µM (active).

For the compound `N[C@@H](CC(=O)N1CCn2c(nnc2C(F)(F)F)C1)Cc1cc(F)c(F)cc1F`, the “activity change, negative = cytotoxic” value was 14.3% (inactive).

Turning to `CC[C@H](C=C[C@@H](C)[C@H]1CC[C@H]2[C@@H]3CC=C4C[C@@H](O)CC[C@]4(C)[C@@H]3CC[C@]12C)C(C)C`, the “activity change, negative = cytotoxic” value is -9.86% [at 19.7 µM] (inactive).

For `CCOC(=O)[C@@H](N)CCC(=O)N[C@@H](CSCc1ccccc1)C(=O)N[C@@H](C(=O)OCC)c1ccccc1`, the “activity change, negative = cytotoxic” value was 19.4% (inactive).

For `CNC1[C@H](O)C(O[C@@H]2C(O)C(O[C@H]3O[C@H]([C@@H](C)NC)CC[C@H]3N)[C@@H](N)C[C@H]2N)OC[C@]1(C)O` (stereo not given in full), the “activity change, negative = cytotoxic” value is -4.57% (inactive).

For the compound `NC(=O)c1nnn(Cc2cc(Cl)c(C(=O)c3ccc(Cl)cc3)c(Cl)c2)c1N`, the Potency was 21.7 µM (active).

For the compound `Cc1ccccc1-n1c(Cn2nc(-c3cccc(O)c3)c3c(N)ncnc32)nc2cccc(C)c2c1=O`, the Potency is 0.0385 µM (active).

`CO[C@H]1/C=C\O[C@@]2(C)Oc3c(C)c(O)c4c(O)c(c(C=NN5CCN(C6CCCC6)CC5)c(O)c4c3C2=O)NC(=O)C(C)=CC=C[C@H](C)[C@H](O)[C@@H](C)[C@@H](O)[C@@H](C)[C@H](OC(C)=O)[C@H]1C`: the Potency is 0.193 µM (active).

Consider `Cc1ccc(C(=O)N(CCCN)[C@@H](c2oc3cc(Cl)ccc3c(=O)c2Cc2ccccc2)C(C)C)cc1`, for which the Potency is 0.001 µM (active).

As to `OCCn1cc(-c2ccc3c(c2)CCC3=NO)c(-c2ccncc2)n1`, the “activity change, negative = cytotoxic” value is 20.1% (inactive).

`CC(=O)NCCC(=O)N[C@@H](CCC(N)=O)C(=O)N[C@@H](CO)C(=O)N[C@@H](CCC(N)=O)C(=O)N[C@@H](CCC(N)=O)C(=O)N[C@H](C(=O)N[C@@H](Cc1ccccc1)C(=O)N[C@]1(C)CCCCCCC=CCCC[C@@](C)(C(=O)N[C@@H](CCC(N)=O)C(=O)N[C@@H](CC(N)=O)C(N)=O)NC(=O)[C@H](CC(C)C)NC(=O)[C@H](CC(C)C)NC(=O)[C@@H](CCCNC(=N)N)NC(=O)[C@H](Cc2c[nH]c3ccccc23)NC(=O)[C@H](CC(C)C)NC(=O)[C@H](CC(N)=O)NC1=O)[C@H](C)O`: the “activity change, negative = cytotoxic” value was 46.2% (inactive).

Turning to `CCCCC[C@H](O)C=C[C@H]1[C@H](O)CC(=O)[C@H]1CCCCCCC(=O)O`, the “activity change, negative = cytotoxic” value is 10.3% (inactive).

With `COc1ccc(C=CC(=O)Nc2ccccc2C(=O)O)cc1OC`, the “activity change, negative = cytotoxic” value is 22.2% (inactive).

Regarding `CC(C)C[C@@H](C(=O)N[C@H](C(=O)OC1CCCC1)c1ccccc1)[C@H](O)C(=O)NO`, the Potency was 21.7 µM (active).

In the case of `CC(C)(CO)[C@@H](O)C(=O)NCCC(=O)O`, the “activity change, negative = cytotoxic” value is 1.81% (inactive).

In the case of `Cc1ccc(NC(=O)Nc2cc(C(F)(F)F)ccc2F)cc1Nc1ccc2c(c1)NC(=O)C2=Cc1ccc[nH]1`, the Potency was 27.3 µM (active).

Turning to `Nc1ccn([C@@H]2O[C@H](CO)[C@@H](O)[C@H]2O)c(=O)n1`, the Potency is 13.7 µM (active).

On to `O=C(c1ccc(C(=O)N2CCC(N3CCCC3)CC2)c(Nc2ccccc2)c1)N1CCC(N2CCCC2)CC1`, for which the “activity change, negative = cytotoxic” value was 14.5% (inactive).

In the case of `CC(C)(OCc1nn(Cc2ccccc2)c2ccccc12)C(=O)O`, the “activity change, negative = cytotoxic” value is -4.09% (inactive).

On to `C[C@@H](O[C@H]1OCCN(Cc2n[nH]c(=O)[nH]2)[C@@H]1c1ccc(F)cc1)c1cc(C(F)(F)F)cc(C(F)(F)F)c1`, for which the Potency is 30.6 µM (active).

With `O=C(CCCN1CCN(c2ccc(F)cc2)CC1)NC1c2ccccc2CSc2ccccc21` (stereo not given), the Potency was 8.63 µM (active).

In the case of `CCOC(=O)c1c(CSc2ccccc2)n(C)c2cc(Br)c(O)c(CN(C)C)c12`, the Potency is 27.3 µM (active).

For the compound `COC(=O)Nc1ccc(-c2nc(N3CCOCC3)c3cnn(C4CCN(C(=O)OC)CC4)c3n2)cc1`, the Potency was 0.432 µM (active).

Consider `COc1ccc2ccc(=O)oc2c1CC=C(C)C`, for which the Potency was 24.3 µM (active).

Regarding `CC(C)CN(C[C@@H](O)[C@H](Cc1ccccc1)NC(=O)O[C@H]1CO[C@H]2OCC[C@H]21)S(=O)(=O)c1ccc(N)cc1`, the Potency is 12.2 µM (active).

Turning to `CC(C)C[C@@H](N)[C@H](O)C(=O)N[C@H](C(=O)N[C@H](C(=O)N[C@@H](CC(=O)O)C(=O)O)C(C)C)C(C)C`, the “activity change, negative = cytotoxic” value is 21.4% (inactive).

`COc1cc2c(cc1Cc1cccc(Cl)c1F)c(=O)c(C(=O)O)cn2[C@H](CO)C(C)C`: the Potency is 27.3 µM (active).

`CNC(=O)c1cc(COc2nnc(Nc3ccc(Cl)cc3)c3ccoc23)ccn1`: the Potency is 21.7 µM (active).

Regarding `c1ccc(-c2oc3ncnc(NC[C@@H]4CCCO4)c3c2-c2ccccc2)cc1`, the Potency was 27.3 µM (active).

Take `Cc1cc(C(C)Nc2ccccc2)c2nc(N3CCOCC3)cc(=O)n2c1` (stereo not given): the Potency was 24.3 µM (active).
